# Measurements: PubChem BioAssay AID463 (The Scripps Research Institute Molecular Screening Center, 2006)
# About 710 (1.3%) of roughly 56,000 compounds were called active.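 Rule for the calls: active = inhibition above the mean inhibition of all tested compounds plus 3 SD (cut at about 28% in these data); inactive = the rest.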 For the sample, actives were picked, then their nearest neighbours and some compounds at random.
# Assay: Jurkat cell viability reduction – Jurkat E6.1, 60K MLSMR library, cytotoxicity control, primary screen (AID 463)
# Conditions: Jurkat E6.1 viability, ATP luminescence, 48 h; at 4 µM; stronger effect = higher value
row,Structure (SMILES),inhibition
1,CCOc1cc(C(=O)N2CCc3cc(OC)c(OC)cc3C2)ccc1OC(F)F,98.3% (active)
2,CCCc1[nH]nc2c1C(c1ccc(Br)s1)C(C#N)=C(N)O2 (stereo unspecified),29.4% (active)
3,CCOC(=O)CSC1=C(C#N)C(c2ccco2)C(C(=O)OCc2ccccc2)=C(C)N1 (stereo unspecified),7.5% (inactive)
4,CN(Cc1ccccc1)C(=O)CCNC(=O)Cn1cnc2ccccc2c1=O,7.8% (inactive)
5,CCn1c(=N)c(S(=O)(=O)c2ccc(F)cc2)cc2c(=O)n3ccccc3nc21,-7% (inactive)
6,COc1ccc(NC(=O)c2cccc(NC(=O)c3ccco3)c2)c(OC)c1,-4.5% (inactive)
7,CCCC(NS(=O)(=O)c1ccc(OC)cc1)C(=O)O (stereo unspecified),0.8% (inactive)
8,Cc1ccccc1C(=O)NCCN=C1NS(=O)(=O)c2ccccc21,3.3% (inactive)
9,C=CCSc1nc2c(c(=O)[nH]1)C(C(C)C)C(C#N)=C(N)O2 (stereo unspecified),0.8% (inactive)
10,COc1cccc(N2CCN(C(=O)C3CCCN(S(=O)(=O)c4cnc[nH]4)C3)CC2)c1 (stereo unspecified),0.4% (inactive)
11,Cc1cccc(-n2c(O)c(C=Nc3ccccc3N)c(=O)[nH]c2=O)c1,46.2% (active)
12,COc1ccc(OC)c2c1sc(=NC(=O)CN1C(=O)CCC1=O)n2C,1.4% (inactive)
13,CCOc1ccc(Nc2oc(Cc3ccccc3)nc2C#N)cc1,-0.9% (inactive)
14,O=S(=O)(c1cccc(S(=O)(=O)N2CCC(n3nnc4ccccc43)CC2)c1)N1CCCCC1,0.6% (inactive)
15,CCOc1ccc2nc(SC(CC)C(=O)Nc3cc(C)on3)sc2c1 (stereo unspecified),1% (inactive)
16,Cc1cnc(C(=O)OCC(=O)Nc2ccc(Cl)cc2Cl)cn1,7.4% (inactive)
17,CN(C)c1nc(N)nc(CSc2nnnn2-c2cccc3ccccc23)n1,66.2% (active)
18,CC1CCN(C(=O)Cn2cc(C(=O)c3ccco3)c3ccccc32)CC1,2.8% (inactive)
19,CCOCCCNC(=O)Cc1cc(=O)[nH]c(=O)[nH]1,-4.5% (inactive)
20,CC(C)OCCCNc1ncnc2c1[nH]c1ccc(F)cc12,87.6% (active)
21,CCOc1ccccc1C(=O)NCCCn1ccnc1,9.7% (inactive)
22,Cn1c(=O)[nH]c(=O)c2c1nc(CN1CCN(c3ccccc3F)CC1)n2CCc1ccccc1,0% (inactive)
23,C=C(C)COc1ccc(-c2n[nH]c(C)c2-c2ccccc2OC)c(O)c1,5.8% (inactive)
24,Cc1ccc(S(=O)(=O)NCc2csc(C)n2)c(C)c1,-3.9% (inactive)

row,Structure (SMILES),inhibition
1,COC(=O)CSC1=C(C#N)C(c2ccccc2OC)C(C(=O)OC)C(=O)N1 (stereo unspecified),5.3% (inactive)
2,CC(C)CNC(=O)c1cc(-c2ccc(Br)cc2)on1,1.8% (inactive)
3,O=C(Cn1cnc2c(cnn2-c2ccccc2)c1=O)NCc1ccccc1,35.9% (active)
4,CCOC(=O)c1c(NC(=O)c2ccc(Br)o2)sc2c1CCCC2,6.2% (inactive)
5,c1cnn(-c2cc(N3CCOCC3)ncn2)c1,-0.2% (inactive)
6,CCOC(=O)c1[nH]c2c(c1C)C(=O)CC(c1ccc(N(C)C)cc1)C2 (stereo unspecified),1% (inactive)
7,COc1ccc(C(c2nnnn2C2CCCCC2)N2CCN(c3ccccc3F)CC2)cc1 (stereo unspecified),-5.7% (inactive)
8,COc1ccc(-n2nnc3c(=O)n(CC(=O)OCc4ccccc4)cnc32)cc1,7% (inactive)
9,CN(C)c1ccnc2sc3c(=O)n(Cc4ccccc4)cnc3c12,14.6% (inactive)
10,Cc1cc(Nc2cccc(C)c2C)n2ncnc2n1,2.2% (inactive)
11,CS(=O)(=O)c1ccc2nc(NC(=O)C3CCCCC3)sc2c1,5.6% (inactive)
12,Cc1ccccc1Cn1c(=O)[nH]c2ccccc21,5.4% (inactive)
13,Cc1cc(Nc2cccc(F)c2)n2ncnc2n1,0.2% (inactive)
14,CCc1nnc(NC(=O)c2ccc(S(=O)(=O)NC3CCCCC3)cc2)s1,27.4% (inactive)
15,CCOC(=O)CSC1=C(C#N)C(c2sccc2C)CC(=O)N1 (stereo unspecified),93.2% (active)
16,COc1ccc(C2=NOC(C(=O)NCc3ccco3)C2)cc1OC (stereo unspecified),85.8% (active)
17,COc1ccc(-c2n[nH]c(C)c2-c2ccc(OC)c(OC)c2)c(O)c1,52% (active)
18,C=CCn1c(CSc2nc3ccccc3s2)nnc1SCC(=O)NCc1ccco1,0.8% (inactive)
19,COc1ccc(NS(=O)(=O)c2ccc(NC(C)=O)cc2)cc1OC,31.3% (active)
20,CN(C)CCCn1c(N)c(C#N)c2nc(C#N)c(C#N)nc21,1.9% (inactive)
21,CC(=O)N1CCN(C(=O)c2cccc(S(=O)(=O)Nc3ccc(C)cc3)c2)CC1,-0.6% (inactive)
22,N#Cc1nc(-c2ccc(OCc3ccccc3)cc2)oc1NCCCN1CCOCC1,-3.2% (inactive)
23,O=C(O)Cc1ccc(NC(=O)C2CCCCC2C(=O)O)cc1 (stereo unspecified),-4.1% (inactive)
24,Cc1ccc(S(=O)(=O)Nc2ccc3ncccc3c2)cc1,69.4% (active)

row,Structure (SMILES),inhibition
1,CCOC(=O)Cc1csc(NC(=O)CN(C)S(=O)(=O)c2ccc3c(c2)CCC(=O)N3)n1,-0.9% (inactive)
2,O=C(COc1ccccc1Cl)Nn1cnnc1,4.2% (inactive)
3,COC(=O)COc1ccc(S(=O)(=O)Nc2ccc(NC(C)=O)cc2)cc1,-9.6% (inactive)
4,O=C(CN1CCN(S(=O)(=O)c2ccc(F)cc2)CC1)Nc1ccccc1F,-6% (inactive)
5,O=C1N(Cc2ccc3c(c2)OCO3)c2ccccc2C1(O)c1c[nH]c2ccccc12 (stereo unspecified),-8.9% (inactive)
6,O=C(c1ccco1)N1CCN(C(=O)C2CC(c3ccc(Cl)c(Cl)c3)=NO2)CC1 (stereo unspecified),-1.7% (inactive)
7,O=C(Nc1ccc2c(c1)OCCO2)c1ccncc1,3.8% (inactive)
8,Cc1ccc(S(=O)(=O)NC(=O)N2CCCC(C)(C)C2)cc1,-5.4% (inactive)
9,Cc1cccc(-n2c(N)c(C(=O)N3CCN(C)CC3)sc2=S)c1,2.6% (inactive)
10,CCOC(=O)COc1ccc(Cl)cc1C1NC(=O)NC(C)=C1C(C)=O (stereo unspecified),-2.2% (inactive)
11,Cc1nc(CNS(=O)(=O)c2cccnc2)cs1,2.3% (inactive)
12,CC(=O)c1ccc(Oc2cc(C)nc(-n3nc(C)cc3C)n2)cc1,97.7% (active)
13,O=C(CS(=O)(=O)c1cn(Cc2ccc(Cl)cc2)c2ccccc12)N1CCOCC1,5.9% (inactive)
14,CCOC(=O)CSc1nnc(-c2cccc(Br)c2)o1,-6.1% (inactive)
15,CCCOC(=O)c1[nH]c2c(c1C)C(=O)CC(c1cc(OC)c(OC)c(OC)c1)C2 (stereo unspecified),45.9% (active)
16,COC(=O)C(C)n1cnc2c(nnn2-c2cccc(Cl)c2)c1=O (stereo unspecified),6% (inactive)
17,CCOC(=O)CCc1c(C)c2ccc(OCc3nn[nH]n3)c(C)c2oc1=O,-2.2% (inactive)
18,COc1ccc(S(=O)(=O)N2CCOCC2)cc1C(=O)Nc1nc2ccccc2s1,-2.5% (inactive)
19,Cc1nnc(SCc2ccc(C(=O)c3ccc(Cl)cc3)o2)n1-c1ccccc1,2.9% (inactive)
20,COc1ccccc1N1CCN(Cc2nnnn2CCc2ccccc2)CC1,-5.1% (inactive)
21,CC(C)NS(=O)(=O)c1ccc(NC(=O)c2cccnc2)cc1,0.7% (inactive)
22,CCOc1c(OC)cc(C2C(C#N)=C(N)Oc3n[nH]c(-c4ccncc4)c32)cc1OC (stereo unspecified),-1.9% (inactive)
23,O=S(=O)(Nc1ccc2nc(-c3ccco3)[nH]c2c1)c1ccccc1,4.2% (inactive)
24,Cc1ccc(N(CC(O)CN2CCCC2)S(=O)(=O)c2ccccc2)cc1 (stereo unspecified),2.6% (inactive)

row,Structure (SMILES),inhibition
1,COc1ccc(C(=O)Nc2ccc3c(c2)OCO3)cc1OC,16.3% (inactive)
2,CCc1nnc(NC(=O)CSc2nnc(-c3ccncc3)n2Cc2ccccc2)s1,-9.3% (inactive)
3,COc1ccc(OCc2cccc(C(=O)N3CCCC3)c2)cc1,-5.2% (inactive)
4,COc1ccc(N=Cc2c(O)[nH]c3ccccc23)cc1OC,39.2% (active)
5,CCOC(=O)c1cnc(SCC(=O)NCc2ccco2)nc1N,-0.1% (inactive)
6,CCOc1ccc(-c2nnc3ccc(SC)nn23)cc1,0.4% (inactive)
7,O=S(=O)(NCC1CCCO1)c1ccc2ccccc2c1 (stereo unspecified),-0.5% (inactive)
8,CC1CCCN(Cc2nc3c(c(=O)n(C)c(=O)n3C)n2CC(=O)c2ccccc2)C1 (stereo unspecified),4.9% (inactive)
9,CCOc1ccc(Cn2nnc(C(=O)Nc3ccc(OC)cc3OC)c2N)cc1,-5.8% (inactive)
10,O=C(CC1N=C2c3ccccc3N=C(SCc3ccccc3Cl)N2C1=O)NCc1ccco1 (stereo unspecified),8% (inactive)
11,CCN(CC)S(=O)(=O)c1cccc(C(=O)NCC(=O)OCC(=O)NCc2ccccc2)c1,-5.9% (inactive)
12,CCNS(=O)(=O)c1ccc(NC(=O)Nc2cccc(OC)c2)cc1,-3.7% (inactive)
13,O=C(Nc1nc(-c2ccncc2)cs1)C1COc2ccccc2O1 (stereo unspecified),7.3% (inactive)
14,CC(=O)Oc1ccc(C)cc1N1C(=O)c2ccc(C(=O)O)cc2C1=O,-10.1% (inactive)
15,CN1CCN(c2ccc(NC(=O)COc3ccc(Cl)cc3Cl)cc2)CC1,-0.1% (inactive)
16,COc1cc(N=Cc2c(O)[nH]c3ccccc23)cc(OC)c1OC,63% (active)
17,O=C(O)CCSc1nnc(-c2ccccc2)n1-c1ccccc1,-2.8% (inactive)
18,CC(C)Cc1cc(C(=O)NCCc2ccccc2)no1,6% (inactive)
19,COC(=O)c1[nH]c2ccccc2c1NS(=O)(=O)c1ccc(OC)cc1OC,-1.9% (inactive)
20,CCC(=O)Nc1ccc2c(c1)nc(CCN1CCN(C)CC1)n2C,7.5% (inactive)
21,COc1ccc(N2C(=O)CN=C2Nc2cccc(C)c2C)cc1OC,-3% (inactive)
22,CS(=O)(=O)N1CCN(C(=O)c2cc3ccccc3oc2=O)CC1,-5.4% (inactive)
23,CC(C)C1N=C2c3ccccc3N=C(SCC(=O)c3ccc(O)c(O)c3)N2C1=O (stereo unspecified),50.8% (active)
24,COc1c(C)cccc1C(=O)Nc1cc(Cl)ccc1N1CCOCC1,-1% (inactive)
